# Source: PubChem (Fisher Drug Discovery Resource Center)
# hcGAS inh = human cGAS inhibition | inhibition, % at 12.5 µM | AID 1259398 | actives 0.081% (n = 290,000) | recombinant h-cGAS, ATP depletion, Kinase-Glo luminescence | Q8N884;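 note: 0% = vehicle reaction and 100% = reaction without DNA for no activity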
# mcGAS lum = blocks mouse cGAS activity. inhibition, % at 12.5 µM. actives 0.15% (n = 160,000). Q8C6L5. recombinant cGAS, Kinase-Glo ATP depletion luminescence;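 note: 0% = negative control wells and 100% = reference inhibitor with no enzyme activity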
# NPYLR7 ag = activates Aedes aegypti NPYLR7 receptor; HEK293T NPYLR7/Galpha15, GCaMP6s calcium fluorescence; actives 0.15% (n = 270,000); activation, % at 10 µM; in the data active = activation above about 40%;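 note: 0% = vehicle and 100% = reference agonist at the receptor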
# An asterisk follows results filed as active; / = not tested or not shown. A selection: hits, their analogues and other compounds. The true share with any hit is near 0.24%. Cut-off read from the data, not from the text of the source, unless noted: active = inhibition above about 40%; inactive = the rest.
SMILES,hcGAS inh,mcGAS lum,NPYLR7 ag
CCN(CC)CC[n+]1c(C)cc(C=C2Sc3ccccc3N2C)cc1C,11.0,/,44.2*
CCn1nc(-c2cc(Br)cs2)nc2c(=O)n(C)c(=O)nc1-2,21.9,60.2*,5.2
Cc1cc(C)c(C)c(OCCCNC(=O)N2CCN(S(=O)(=O)c3ccccc3[N+](=O)[O-])CC2)c1,-7.0,-5.2,17.4
CC[n+]1c2ccccc2cc2ccccc21,-2.7,/,9.7
C1CCN=C(NCC2CCCO2)CC1 (configuration not stated),-10.2,/,14.8
CCCc1nc(CN2CCN(CC(O)c3ccccc3)C(C)C2)no1 (configuration not stated),-3.4,/,-2.3
CCC(=O)C(C#N)c1nnc(-c2ccccc2)s1 (configuration not stated),56.1*,/,8.2
CCCc1nc(C(=O)N2CCCC(c3[nH]ncc3CC)C2)cs1 (configuration not stated),-4.6,-21.5,-0.2
CN(Cc1ccccc1)c1cc(Cl)nc(SCc2cccc(C(=O)N3CC4(C)CC3CC(C)(C)C4)c2)n1 (configuration not stated),-0.9,-5.0,9.8
Cc1sc(-n2c(C)ccc2C)c(C(=O)O)c1C,0.3,1.9,7.0
O=C(O)CN(CC(=O)O)Cc1cc2c(-c3ccccc3C(=O)O)c3cc(CN(CC(=O)O)CC(=O)O)c(=O)cc-3oc2cc1O,-3.3,-1.5,/
CCOC(=O)C(C)NC(=O)N1CCC2(CC1)CN(C)CCN2C (configuration not stated),-3.2,-4.7,/
Cc1[nH]n(-c2cccc(Cl)c2)c(=O)c1C1=C([n+]2ccccc2)C(=O)N(Cc2ccccc2)C1=O,-3.8,-3.0,-5.2
CC(c1cccs1)N(C)C(=O)c1ccc(S(=O)(=O)N(C)C)cc1 (configuration not stated),-3.1,-7.6,7.2
CCn1c(O)c(C=Nc2c(C#N)c(C)c(C)n2C2CCCCC2)c(=O)n(CC)c1=S,-23.9,-9.3,69.0*
Cc1ccc(C)n1-c1sccc1C(=O)O,43.6*,86.2*,24.7
COc1cc(/C=C2\C(=N)N3N=CSC3=NC2=O)cc(Br)c1OC(=O)c1ccco1,5.9,/,48.7*
COc1cc(Br)c(O)c(/C=N\n2c(C)n[nH]c2=S)c1,10.3,/,134.2*
COc1ccc(N2CCn3c2nnc(C(=O)NCCCO)c3=O)cc1,-12.4,-7.1,17.6
Cc1nc(C(=O)NCc2nc(-c3ccccc3NC(=O)CC3CCCC3)oc2C)cs1,-7.2,-9.4,23.8
O=c1ccccn1Cc1nc(-c2cc(Br)cs2)no1,-7.2,-15.7,15.7
CCOC(=O)N1CCN(/C=C(\C#N)c2nc3ccccc3s2)CC1,1.3,-1.1,-9.5
CCCCn1c(=O)c2c(nc3n2CCCN3Cc2ccco2)n(C)c1=O,-10.4,/,0.2
N#C/C(=C/c1ccc(N2CCCCC2)cc1F)c1ccc(C(=O)O)cc1,-0.4,-4.9,-1.3
COc1cc(OC)c(OC)cc1/C=C1/SC(=S)N(CC(=O)O)C1=O,-1.0,-3.0,58.7*
SMILES,hcGAS inh,mcGAS lum,NPYLR7 ag
O=C1NC(=S)NC(=O)C1=Cc1ccc(-c2cc([N+](=O)[O-])ccc2O)o1,51.2*,42.1*,-15.6
O=C1NC(=S)SC1=Cc1ccccc1Cl,56.2*,/,6.2
COCCN(Cc1ccc(OC)cc1)CC(O)COC(C)C (configuration not stated),-3.1,-5.2,44.8
COc1ccc(-c2cccc(-c3ccc(NC(=O)c4c(F)cccc4F)cc3)n2)cc1,-1.6,-4.3,1.1
CCOC(=O)[C@H]1C[C@]2(CCCCNC2=O)N(C(=O)c2cccs2)[C@H]1c1ccco1,-7.1,-7.9,-1.4
Oc1c(Br)cc(Br)cc1C=NC1CC1,53.0*,/,9.5
CC1=CC(C)(C)N2C(=O)C3(c4ccc(O)cc4OC(=N)C3C#N)c3c(C)c(C)cc1c32 (configuration not stated),-5.5,/,12.1
COc1ccc(-c2[nH]n(-c3nc4ccccc4s3)c(=O)c2C=NCCN2CCOCC2)cc1,-2.8,/,-3.4
COCCN(CCC(=O)Nc1ccccc1)c1nc(-c2ccccc2)nc2ccccc12,2.0,1.6,-0.1
Cc1ccc(S(=O)(=O)Nc2cc(Cl)ccc2F)cc1C,7.7,-1.6,3.0
Cc1nn2c(=O)[nH]c(SCC(=O)NCCc3ccccc3)nc2c1-c1ccccc1,5.9,1.0,9.7
CN1C(=CC=C2C(=O)CC(C)(C)CC2=O)C(C)(C)c2ccccc21,-8.0,/,297.8*
COC1=C(OC)C(=O)c2ccccc2C1=O,-0.9,11.8,-5.6
CCCCCn1c(=O)c2c(nc3n2CCN3c2ccccc2)n(C)c1=O,-5.0,/,4.3
N#CC1C(=N)Oc2cc(N)ccc2C1c1ccc(Cl)cc1Cl (configuration not stated),-7.4,/,5.6
O=C1SC(Nc2ccc(Br)cc2)C(=O)N1c1ccccc1 (configuration not stated),-5.7,-3.5,85.5*
NC(=S)Cc1nc2ccccc2[nH]1,-6.1,/,0.8
COc1ccc(C(=O)C=Cc2cc(OC)c(O)c(OC)c2)cc1F,-4.3,4.8,64.2*
